Rows were chosen to be rich in hits. Some 5.7% of all compounds tested hit in one or more screens of this group.
NADH coupling: inhibitors of PK/LDH coupling enzymes, profiling panel, artefact control, biochemical, MLSMR library; coupled PK/LDH NADH assays, four targets; IC50, µM (titrated, usually from 10 µM), for inactives: at the highest dose inhibition; 65,000 compounds, 0.02% hits; AID 774, 2007;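 active = single-dose screening hits from any of four coupled enzyme assays that gave an IC50 when retested across doses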;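 also: the DPM-DC format reads NADH fluorescence rather than 340 nm absorbance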
DUSP1 inh: MKP-1 phosphatase inhibitors, primary screen, biochemical, in vitro | Dual specificity protein phosphatase 1 (Homo sapiens), P28562 | recombinant MKP-1, OMFP hydrolysis fluorescence | inhibition, %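 (compounds tested at a single concentration somewhere between 10 and 100 µM)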 | 65,000 compounds, 0.15% hits | AID 374, 2006;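 active = inhibition above about 50%, limit read from the data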;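 also: 0% = DMSO max control wells and 100% = wells with enzyme stopped by NaOH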
Target sequence (P28562 whole entry, looked up): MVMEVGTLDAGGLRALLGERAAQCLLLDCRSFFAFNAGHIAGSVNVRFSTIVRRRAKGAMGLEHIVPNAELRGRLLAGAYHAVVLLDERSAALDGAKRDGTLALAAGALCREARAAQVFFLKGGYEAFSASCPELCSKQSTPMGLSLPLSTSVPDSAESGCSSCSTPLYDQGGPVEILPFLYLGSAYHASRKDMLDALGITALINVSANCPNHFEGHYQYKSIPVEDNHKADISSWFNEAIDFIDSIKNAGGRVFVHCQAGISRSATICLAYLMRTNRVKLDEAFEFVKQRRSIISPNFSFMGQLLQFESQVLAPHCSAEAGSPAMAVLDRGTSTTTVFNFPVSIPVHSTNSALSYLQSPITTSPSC
Cdc25B block: inhibitors of Cdc25B phosphatase catalytic domain, primary screen, biochemical, OMFP fluorescence; M-phase inducer phosphatase 2 (Homo sapiens), P30305; recombinant Cdc25B, OMFP fluorescence Ex485/Em525; inhibition, %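 (compounds tested at 10 µM final in the well)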; 65,000 compounds, 0.1% hits; AID 368, 2006; in the data active = inhibition above about 50%
Hsp90 inh: tumor Hsp90 inhibitors, primary screen, cell lysate, fluorescence polarization, NCI-N417 lysate. Heat shock protein HSP 90-alpha (Homo sapiens), P07900. Cy3B-geldanamycin FP displacement. inhibition, % at 30 µM. 64,000 compounds, 0.35% hits. AID 429, 2006;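 active = inhibition above 50%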;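 also: 0% = tracer plus lysate wells and 100% = tracer alone without lysate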
Abs 340nm: compound light absorbance at 340 nm, profiling panel, artefact control, biochemical, MLSMR library, data from PS, PMK, MK assays | compound absorbance at 340 nm, fold over control | fold change at 10 µM | 65,000 tested, under 10 active | AID 708, 2007;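 active = at 10 µM dose, initial 340 nm absorbance at least 2 fold that of control wells; inactive = change under 2 fold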;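 also: initial absorbance extrapolated from kinetic A340 decline of NADH oxidation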
Fluor 339 460: intrinsic fluorescence of library compounds, ex339/em460 – biochemical, MLSMR library, data from DPM-DC assay, artefact control, profiling panel | compound autofluorescence, ex339/em460 nm, NADH buffer; active compounds read high; 1 = no-compound wells, NADH background | fluorescence fold increase at 10 µM | 65,000 compounds, 5.5% hits;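 active = at 10 µM, mean starting fluorescence two-fold or more over control wells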;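 also: signal is the first read of a kinetic run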
Starred values were filed as active, the others as inactive; . = no result shown.

SMILES	NADH coupling	DUSP1 inh	Cdc25B block	Hsp90 inh	Abs 340nm	Fluor 339 460
CCCCCCC(=O)c1c(C)[nH]c(C(=O)OCC)c1C	2%	1	-11	1	1	1
COC(=O)C1=CN(C(C)C)C=C(C(=O)OC)C1c1cccc(OC)c1	4%	13	-12	1	1.1	2.2*
COc1ccccc1N=c1oc2cc(O)ccc2cc1C(=O)NCC1CCCO1 (configuration not stated)	11%	14	19	-2	1.1	2.9*
O=C1c2ccccc2C(O)(Cc2ccccc2)N1c1ccc2c(c1)OCO2 (configuration not stated)	7%	8	-7	42	1	1.1
CN1CCN(C(=O)C2CC(c3c(F)cccc3Cl)=NO2)CC1 (configuration not stated)	5%	-1	-1	-1	1	1.1
COc1nc(-c2ccccc2)ccc1-c1noc(C)n1	6%	3	-9	-3	1.1	1.3
COc1ccc(-c2cc(C(F)(F)F)nc(SCC(=O)NCc3ccco3)n2)cc1OC	4%	23	-15	-3	1	2.7*
CCNc1nc(NC(C)C)nc(Oc2ccc(OCCOc3ccccc3)nn2)n1	9%	35	-12	-1	1	1.1
CCOc1ccccc1NC(=O)Cn1c(C)cc(COC)c(C#N)c1=O	8%	-22	-1	-2	1.1	1.3
COC(=O)c1ccccc1NC(=O)c1ccc(-c2ccccc2F)o1	2%	0	0	-2	1	2.2*
Cc1oc2ncnc(N)c2c1C	7%	-25	-2	-1	0.98	1.2
COCCOc1ccc(C(F)(F)F)cc1Nc1nc2ccccc2o1	2%	11	-5	1	1	1.2
CCOC(=O)c1[nH]c2ccccc2c1NC(=O)c1ccc(Br)o1	20%	.	.	.	1	0.91
CC(C)Oc1cc2oc(=O)c3c(c2cc1Cl)CCC3	6%	0	-5	-15	1.1	2.3*
CNc1oc(-c2ccco2)nc1C#N	16%	-15	-6	-4	1	4*
Cc1nn(-c2ccccc2)c(C)c1NS(=O)(=O)c1ccccc1	7%	1	-2	-4	1	1.1
Cc1c(Cc2ccccc2)c(=O)oc2c(C)c(OCc3nn[nH]n3)ccc12	9%	26	6	-14	1.1	3.9*
COC(=O)C1=C(C)N(C)C(C)=C(C(=O)OC)C1c1ccsc1	6%	1	-6	-3	1.1	1.1
COc1ccccc1CN1CCN(C(CC(C)C)c2nnnn2Cc2cccs2)CC1 (configuration not stated)	7%	-4	-20	0	0.97	1.2
Cc1cc2oc(=O)cc(COC(=O)c3cccc(N(C)C)c3)c2cc1C	5%	0	-9	-1	1.1	2.1*
CCOc1ccc(-c2nnc(NC(=O)c3ccc(OCC(C)C)c(OC)c3)o2)cc1	7%	30	-9	2	1	4.9*
CCO/C=C1/C(=O)N(CC)c2ccccc21	8%	7	-2	-5	1	1.1
Cc1ccc(-c2cc(-c3ccccc3Cl)c(C#N)c(N)n2)o1	8%	2	2	-17	1.1	2.3*
Cc1cc(-c2nc3ncccc3o2)ccc1NC(=O)CC(C)C	3%	1	-2	-3	1.1	2.2*
COc1ccc(-c2ccc(CCC(=O)O)n2C(C)C)cc1	7%	-3	3	-4	1.1	2*
SMILES	NADH coupling	DUSP1 inh	Cdc25B block	Hsp90 inh	Abs 340nm	Fluor 339 460
Fc1ccc(-n2c(-c3ccco3)nc3nc4ccccc4nc32)cc1	8%	3	-2	-4	1.1	5.1*
CCOC(=O)CSc1nnc(-c2nnc(SCC(=O)OCC)n2CC)n1CC	6%	0	-20	-5	1	0.96
O=C(Oc1cc2oc(=O)c3c(c2cc1Cl)CCCC3)c1ccco1	4%	-8	-16	-1	1.1	2.5*
CCC(C)NC(=O)CCC(=O)Nc1ccc2nc(N3CCOCC3)cc(C)c2c1 (configuration not stated)	4%	-9	3	-3	1.1	5*
COC(=O)C1=CN(CCCN2CCCC2=O)C=C(C(=O)OC)C1c1ccccc1C(F)(F)F	7%	15	-23	-1	1	2.2*
C[C@H](NC(=O)/C(C#N)=C/c1ccc(O)c(O)c1)c1ccccc1	.	.	.	75*	.	.
O=C(CCNS(=O)(=O)c1cccc2nonc12)NCc1cccs1	4%	9	-19	.	1.1	1.1
CCOC(=O)CNC(=O)CSc1nnc(-c2ccccc2OC)n1CC	0%	-8	2	-1	1.1	1.2
COCCCNC(=O)c1ccccc1NS(C)(=O)=O	5%	0	-7	-2	1.1	3.4*
Cc1cc(Oc2ccccc2)nc2ccc(O)cc12	6%	9	-5	-1	1.1	2.1*
CC(C)CCn1cnc2c(c1=O)c1nc3ccccc3nc1n2Cc1ccc2c(c1)OCO2	2%	-11	2	-1	1.1	3.6*
COc1ccc(CCNC(=O)CC2Nc3ccccc3NC2=O)cc1OC (configuration not stated)	11%	-5	12	0	1	1.4
Cc1sc(NC(=O)CSc2nnc(COc3ccccc3)n2C)c(C#N)c1C	5%	4	0	0	1	2.1*
CC1(C)Cc2c(C#N)c(NCCc3ccccc3)nc(-c3ccco3)c2CO1	0%	-16	-25	-12	1.1	2.3*
O=C1CC(N2CCC(O)(c3ccc(Cl)cc3)CC2)C(=O)N1Cc1ccc(N2CCCC2=O)cc1 (configuration not stated)	0%	2	-14	1	1.1	1.1
CC(=O)N1CSCC1C(=O)N1CCN(c2ccc(N3CCOCC3)nn2)CC1 (configuration not stated)	12%	2	-3	-4	0.99	2.1*
O=C(CCn1c(=O)[nH]c2ccccc2c1=O)Nc1ccccc1	5%	11	102*	0	0.99	1
Cc1csc(SCCn2c(N3CCN(c4ccccc4)CC3)nc3c2c(=O)[nH]c(=O)n3C)n1	6%	2	0	0	1	1.1
COc1ccc2cc3cc(C(=O)NCCc4ccc(OC)c(OC)c4)oc3nc2c1	6%	14	2	5	1.1	4.6*
CC(C)(C)n1nnnc1C(c1cc2cc3c(cc2[nH]c1=O)OCCO3)N1CCSCC1 (configuration not stated)	0%	17	0	-6	1.1	3.3*
O=C(c1cc2cc3ccc(Cl)cc3nc2o1)N1CCN(Cc2ccc3c(c2)OCO3)CC1	4%	-4	12	0	1	1.2

Screens deposited in PubChem BioAssay by several laboratories.
